High-throughput results (PubChem)
Only some compounds are listed: those with a hit (about 21% of all), similar ones and a draw of the others.
Pf growth 96h: P. falciparum growth inhibition at 96 hours; P. falciparum luciferase reporter growth, 96 h; Potency, µM (highest dose often 28.7 µM), inactives show top-dose activity change, negative = inhibition, most hits filed as inhibitors; 320,000 compounds, 6.9% hits; also: potency is read from the fitted curve at half-maximal effect; % is scaled to controls: 0 for no effect and ±100 for the full control effect
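Compounds incubated with erythrocytes infected by luciferase-expressing P. falciparum (2% hematocrit, 0.05% parasitemia final) for 96 hours, 37 C in 5% CO2. Growth inhibition scored as decreased luciferase luminescence.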
Pf growth 48h: inhibits P. falciparum growth in the first generation, 48 h. P. falciparum luciferase growth in erythrocytes, 48 h. Potency, µM (top dose mostly 28.7 µM), without a hit: top-dose activity change, negative = inhibition, most hits filed as inhibitors. 310,000 compounds, 5.9% hits. AID 504832; also: potency is read from the fitted curve at half-maximal effect; % is scaled to controls: 0 for no effect and ±100 for the full control effect
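Luciferase-expressing P. falciparum in infected erythrocytes (2% hematocrit, 0.1% parasitemia final) in RPMI 1640/0.5% Albumax were exposed to compound for 48 hours at 37 C, 5% CO2; growth read as luminescence.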
NS1 function inh: influenza NS1 inhibition; Potency, µM (series often up to 46.1 µM), for the others: top-dose activity, positive = more growth; 270,000 compounds, 0.4% hits; calls by dose curve; also: potency is read from the fitted curve at half-maximal effect; actives are rising curves; nearly all actives have a fitted effect of over 50% in size
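Read-out: OD600 growth recovery of NS1-expressing budding yeast. Cells grown overnight at 30C in -URA glucose medium, washed, resuspended and diluted 1:100 in 2% galactose assay medium, pH 6.0. Same strain lacking NS1 served as positive control.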
Shiga toxin inh: Shiga toxin inhibition; inhibition, % at 38.7 µM; Vero cells, Shiga toxin protein synthesis inhibition reporter; 290,000 compounds, 9.2% hits; in the data active = inhibition mostly above about 28%, no sharp cut-off; inactive = mostly below about 43%; also: 0% is about no effect
FBPA Giardia inh: Giardia lamblia aldolase inhibition; A8B2U2; purified Giardia FBPA; Potency, µM (doses to about 59.6 µM), for inactives: at the highest dose activity, negative = inhibition, most hits filed as inhibitors; 290,000 compounds, 0.71% hits; also: potency is read from the fitted curve at half-maximal effect; % is scaled to controls: 0 for no effect and ±100 for the full control effect; nearly all actives have a fitted effect of over 55% in size
Target sequence (A8B2U2 whole entry, looked up): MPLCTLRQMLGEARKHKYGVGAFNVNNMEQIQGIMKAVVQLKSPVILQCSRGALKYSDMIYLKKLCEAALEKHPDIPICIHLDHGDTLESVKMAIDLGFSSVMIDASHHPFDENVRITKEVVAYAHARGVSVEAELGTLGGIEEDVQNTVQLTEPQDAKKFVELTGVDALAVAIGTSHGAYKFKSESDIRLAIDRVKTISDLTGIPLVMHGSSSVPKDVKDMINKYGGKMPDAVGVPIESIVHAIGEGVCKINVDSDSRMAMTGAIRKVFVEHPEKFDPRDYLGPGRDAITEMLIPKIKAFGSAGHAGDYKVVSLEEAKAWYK
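40 nM FBPA preincubated 10 min at RT with compound (up to 57.5 uM final), then substrate plus GAPDH/TPI/NAD/arsenate coupling and diaphorase/resazurin added. Fluorescence read after 20 min at RT, 525/598 nm.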
CHX counter: affects cycloheximide protein synthesis inhibition readout, counter-screen; 300,000 compounds, 12% hits; max response, %; cell reporter, cycloheximide protein synthesis inhibition counterscreen; in the data active = max response mostly above about 13%, no sharp cut-off; inactive = mostly below about 14%; also: read at 38.3 µM for the half of the compounds with a filed dose; 0% is about no effect
An asterisk follows results filed as active; ? = inconclusive; · = no result shown; [ ] = dose if it differs, or a comment. Unless noted, calls follow the shape of the dose curve; as a rule, active = well fitted curve in the direction sought with a large enough effect; inconclusive = small, poorly fitted or top-dose-only effect, or another doubt; inactive = no such curve, though single readings can be large; an effect the other way counts as inactive or inconclusive.

SMILES | Pf growth 96h | Pf growth 48h | NS1 function inh | Shiga toxin inh | FBPA Giardia inh | CHX counter
CCN(CC)CCNC(=S)Nc1ccc2nc3n(c(=O)c2c1)CCCCC3 | 1% | 17% | · | -17 | -1% | -3
CCS(=O)(=O)N1CCN(c2ccccc2)CC1 | 9% | 9% | 3% | -3 | 1% | 1
COc1ccc(CN2CCN(Cc3c[nH]c4ccccc34)CC2CCO)cc1C (stereo not given) | ? | ? | ? | -4 | 8% | -1
CS(=O)(=O)N(CC(=O)N1CCc2ccccc2C1)c1ccccc1Br | 0% | -3% | 4% | -8 | 5% | -2
CCOc1ccc(S(=O)(=O)NC(C)(C)C)cc1-c1nc2c(C(C)(C)C)nn(C)c2c(=O)[nH]1 | -97% | 4.7µM* | 28% | 2 | -7% | -2
O=c1cc(NCCO)c2ccccc2o1 | 34% | · | ? | -2 | 0% | -3
Cc1ccsc1/C=N/N1CCN(Cc2ccccc2)CC1 | 7% | 50% | · | 38* | -16% | 24*
CCOC(=O)Cn1c(=O)oc2cc(S(=O)(=O)Nc3cc(OCC)ccc3OCC)ccc21 | 1.5µM* | ? | -31% | 10 | -5% | -3
Clc1cccc(CN2CCc3c([nH]c4ccccc34)C2)c1Cl | ? | 1.9µM* | 5% | -8 | ? | -3
CCCCC[C@H]1CN(Cc2ccccc2)C(=O)[C@@H]1CC(=O)NCc1ccc(OC)cc1 | 38% | -1% | -32% | -5 | 9% | -1
CC(C)c1ccc(NC(=O)C(c2ccccc2)N2CCN(C(=O)c3ccco3)CC2)cc1 (stereo not given) | ? | 9.3µM* | -74% | 125* | · | 55*
N#C/C(=C\c1ccc[nH]1)Sc1nc2ccccc2s1 | 48% | 15% | -127% | -6 | 0% | -1
Nc1ccc2c(c1)Cc1cc([N+](=O)[O-])ccc1-2 | ? | 38% | · | 67* | 2% | 42*
CCOC(=O)c1cc(-c2ccccc2)n(CCC(=O)N2CCN(c3ccccc3OC)CC2)c1C | ? | 9.3µM* | -12% | -4 | -3% | -5
Cc1sc2ncnc(N3CCC(C(=O)Nc4nnc(SCc5ccccc5F)s4)CC3)c2c1C | 19% | 12% | · | · | · | ·
O=C(Nc1ccc2c(c1)C(=O)N(CC1CCCO1)C2=O)c1cccc(Br)c1 (stereo not given) | 33% | · | -1% | 115* | -8% | 25*
O=C(Nc1ccc(Cc2ccncc2)cc1)c1ccc(S(=O)(=O)N2CCCC2)cc1 | 34% | -22%[5.75 µM] | · | -2 | 4% | -2
CCN1C(=O)/C(=C/C=C2\N(CC)c3cc(S(=O)(=O)N(C)C)ccc3N2c2ccccc2)SC1=S | 13µM* | ? | 3% | 15 | -21% | 1
Cc1ccc(C(=O)NCCCNC(=O)Cc2ccc(Cl)cc2)cn1 | 1% | ? | · | · | · | ·
O=C(NC(=S)N1CCCC1)c1cccc([N+](=O)[O-])c1 | 0% | -16% | 7% | -3 | · | -3
Cc1ccc(-c2nn(-c3ccccc3)cc2C(=O)N2CCN(C3CCS(=O)(=O)C3)CC2)cc1 (stereo not given) | ? | -8% | · | · | · | ·
O=C(NCc1ccc(F)cc1)N1CCN(S(=O)(=O)c2ccccc2F)CC1 | -9% | 7% | -10% | -5 | 12% | 8
COc1ccc(OC)c(S(=O)(=O)NCc2ccccn2)c1 | 40% | 11% | 3% | -11 | 5% | -1
CCc1ccc(CCC(=O)Nc2ccc(Cl)cc2)o1 | 129% | 20% | -33% | 24 | 8% | 18*
CCOC(=O)C(CC(C)C)CP(=O)(O)CNC(=O)OCc1ccccc1 (stereo not given) | 7.4µM* | 0% | ? | -6 | 13% | -4
SMILES | Pf growth 96h | Pf growth 48h | NS1 function inh | Shiga toxin inh | FBPA Giardia inh | CHX counter
CN(C)C(=O)CCSc1nnc(-c2ccncc2)o1 | 0% | 33% | · | 22 | 9% | 7
CCOC(=O)N1CCN(C(=O)CC(=O)Nc2ccc3nc4n(c(=O)c3c2)CCCCC4)CC1 | 7% | 5.9µM* | -3% | -13 | 5% | 1
N#CCCn1c(=O)c(-c2ccc(Cl)cc2)nc2cnc(OCc3ccccc3)nc21 | · | · | · | · | -2% | ·
CCCCc1cc(O)c(CCCC)c(O)c1 | 198% | ? | -157% | 40* | 1% | 39*
O=C(O)c1ccc(N/N=C/c2ccnc3ccccc23)cc1 | 175% | 137% | 7% | 91* | 2% | 41*
CN1C(=O)/C(=C\N2CCc3ccccc32)C(=O)NC1=S | 9.3µM* | 24% | 18% | 14 | ? | 13*
O=C(c1ccco1)N1CCN(Cc2c(F)cccc2Cl)CC1 | 17% | 32% | -4% | 50* | 2% | 39*
Cc1ccccc1C1c2[nH]c3ccccc3c2C[C@H]2C(=O)N(c3ccccc3C(=O)NCCN3CCOCC3)C(=O)N12 (stereo not given in full) | ? | ? | 6% | -2 | 1% | -4
O=C(NCCCN1CCOCC1)c1cc(-c2ccccc2)on1 | · | 59% | -14% | 137* | 5% | 13*
Cc1csc2ncc(C(=O)NCCC(c3ccccc3)c3ccccc3)c(=O)n12 | 11% | -18% | 5% | -3 | -1% | 2
CCCCn1c(-c2ccccc2)nnc1-c1ccccc1 | -2% | ? | -106% | -20 | 13% | -4
CN(C)CCn1cnc2c1c(=O)[nH]c(=O)n2Cc1ccccc1 | -9% | -23% | 9% | 2 | -15% | -5
CCC(=O)Nc1ccc(N2CCCCC2)cc1 | 17% | · | 3% | 65 | -5% | 37*
COc1cccc2c1C(=O)c1c(O)c3c(c(O)c1C2=O)C[C@](O)(C(C)=O)C[C@H]3O[C@@H]1C[C@@H](N)[C@@H](O)[C@@H](C)O1 | 1.2µM* | 0.93µM* | · | · | · | ·
CCOc1ccccc1Nc1nc(-c2sc(NC(=O)c3ccc([N+](=O)[O-])cc3)nc2C)cs1 | ? | 3.3µM* | 16% | 44 | -8% | 6
CCC12C=CCN3CCC4(c5cc(Br)c(OC)cc5N(C)C4C(O)(C(=O)OC)C1OC(C)=O)C32 (stereo not given) | ? | ? | -21% | 6 | -10% | -3
CC(C)n1c(=N)c(C(=O)NCCc2ccccc2)cc2c(=O)n3ccccc3nc21 | 7% | ? | -8% | -3 | 1% | 1
COc1ccc(Br)cc1/C=N/Nc1ccccn1 | ? | 10% | -2% | 11 | 1% | 3
COCCNC(=O)c1c[nH]c2ccc(S(=O)(=O)Nc3ccc(F)cc3F)cc2c1=O | 0% | 0% | 6% | -10 | -3% | 15*
COc1ccc(Cn2cccc(NC(=O)Nc3ccc(F)cc3)c2=O)cc1 | 418% | 0% | -8% | -1 | ? | 2
COc1ccc(OC)c(C(=O)c2coc3ccc(OC(C)=O)cc23)c1 | 71% | 38% | -5% | 38* | 0% | 25
Cc1cc(NCCc2ccc(Cl)cc2)n2ncnc2n1 | 21% | -6% | 0% | -16 | 0% | 11
CNC(=O)NNC(=O)c1nc(-c2ccccc2)c(C)o1 | ? | 11% | -1% | 21 | -5% | -3
COc1cccc(Cn2c(=O)oc3ccccc32)c1 | 49% | 47% | 1% | 45* | 6% | 41*
